Most compounds without a hit are left out; they make up all but 3.1% or so of the library.
Casp6 inh: inhibitors of human caspase-6; P55212; purified caspase-6, Z-VEID-R110 cleavage fluorescence; inhibition, % at 12.5 µM; 350,000 compounds, 0.53% hits;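 active = mean inhibition across replicates at least about 35%, with every replicate also reaching that limit, limit read from the data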;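 note: 0% = median of neutral control wells and 100% = no fluorescence left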
ERAP1 HTS inh: blocks human ERAP1 aminopeptidase activity | inhibition, % at 10.7 µM | AID 652197 | recombinant ERAP1, Leu-AMC fluorescence, 60 min | 340,000 compounds, 0.15% hits;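 active = mean replicate inhibition of at least 30%, or all replicates individually reaching that 30% level; inactive = mean below 30% and not every replicate reaching it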;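 note: 0% = neutral control wells and 100% = L-leucinethiol positive control wells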
Target sequence (Q9NZ08 whole entry, looked up): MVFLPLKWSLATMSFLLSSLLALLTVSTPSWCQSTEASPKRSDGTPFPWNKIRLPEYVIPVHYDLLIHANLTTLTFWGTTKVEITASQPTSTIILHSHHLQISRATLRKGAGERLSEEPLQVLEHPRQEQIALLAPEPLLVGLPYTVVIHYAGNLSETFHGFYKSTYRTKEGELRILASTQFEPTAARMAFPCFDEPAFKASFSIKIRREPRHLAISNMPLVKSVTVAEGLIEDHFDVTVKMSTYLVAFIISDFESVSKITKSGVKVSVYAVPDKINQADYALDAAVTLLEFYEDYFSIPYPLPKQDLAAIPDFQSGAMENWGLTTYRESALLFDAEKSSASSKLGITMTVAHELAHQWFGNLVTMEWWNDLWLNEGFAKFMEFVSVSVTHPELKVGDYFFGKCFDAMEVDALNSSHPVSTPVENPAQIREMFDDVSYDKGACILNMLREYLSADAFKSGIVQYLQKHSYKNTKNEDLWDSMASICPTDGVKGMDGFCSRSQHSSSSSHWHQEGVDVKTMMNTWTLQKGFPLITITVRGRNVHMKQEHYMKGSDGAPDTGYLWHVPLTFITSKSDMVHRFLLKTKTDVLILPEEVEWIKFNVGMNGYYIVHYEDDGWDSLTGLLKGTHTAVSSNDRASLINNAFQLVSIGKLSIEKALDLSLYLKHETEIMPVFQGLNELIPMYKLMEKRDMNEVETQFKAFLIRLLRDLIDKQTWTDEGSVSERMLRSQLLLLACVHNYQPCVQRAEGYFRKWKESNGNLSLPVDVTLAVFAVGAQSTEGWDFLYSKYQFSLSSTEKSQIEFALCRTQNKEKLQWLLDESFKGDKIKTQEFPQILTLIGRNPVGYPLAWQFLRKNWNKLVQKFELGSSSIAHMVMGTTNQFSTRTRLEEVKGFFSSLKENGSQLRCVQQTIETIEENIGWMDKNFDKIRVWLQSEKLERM
FGF22 binding: FGF22 (human) thermal shift binding; activity (Tm shift, normalised), % at 9.99 µM; recombinant FGF22 thermal shift, SYPRO orange fluorescence; percent of sucrose octasulfate shift, DMSO zero; AID 651658; Q9HCT0; 340,000 compounds, 1.5% hits;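 active = mean Tm shift, scaled 0 neutral to 100 positive control, at about 1.3% or above, every replicate too, limit read from the data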
SIRT5 inh: inhibitors of human sirtuin-5 desuccinylase; inhibition, % at 15 µM; AID 652115; Purified SirT5, succinyl-peptide AMC, trypsin-coupled fluorescence; Q9NXA8; 330,000 compounds, 1.1% hits; in the data active = inhibition above about 15%
Starred values were filed as active, the others as inactive; ! = a repeat was not active.

CCC(=O)N1C[C@H]2[C@@H](c3ccccc31)[C@H](CO)N2Cc1cc(F)ccc1F was read as Casp6 inh -2, ERAP1 HTS inh -2, FGF22 binding 0 and SIRT5 inh 16*.
C[C@H](CO)N1C[C@H](C)[C@H](CN(C)S(=O)(=O)c2ccc3c(c2)OCCCO3)OCc2cn(nn2)CCCC1=O was read as Casp6 inh -3, ERAP1 HTS inh -5, FGF22 binding 0 and SIRT5 inh -2.
Screening Nc1nc(SCc2ccc(Br)cc2)c2ncn(C3OC(CO)C(O)C3O)c2n1 (stereo not given) returned Casp6 inh -5, ERAP1 HTS inh -5 and FGF22 binding 44*.
For O=C(Nc1cc(F)cc(F)c1)c1ccc(NCCCN2CCCCCC2)c([N+](=O)[O-])c1 the results were Casp6 inh 3, ERAP1 HTS inh 1, FGF22 binding 43* and SIRT5 inh 0.
C[C@H](CO)N1C[C@H](C)[C@@H](CN(C)Cc2ccccc2)Oc2c(NC(=O)C3CCCCC3)cccc2C1=O was read as Casp6 inh 2, ERAP1 HTS inh 0, FGF22 binding 0 and SIRT5 inh 18*!.
`COc1ccc(NC(=O)N(C)C[C@H]2OCCCC[C@H](C)Oc3ccc(NC(=O)c4ccccc4)cc3C(=O)N([C@H](C)CO)C[C@H]2C)cc1` gave Casp6 inh 1, ERAP1 HTS inh 1, FGF22 binding 0 and SIRT5 inh 0.
Screening Cc1cccc(Nc2nnc(SCC(=O)c3c(N)n(C4CC4)c(=O)[nH]c3=O)s2)c1 returned Casp6 inh 1, ERAP1 HTS inh 2, FGF22 binding 0 and SIRT5 inh 16*.
For Cc1ccccc1/C=C/C(=O)N1CCOCC1 the results were Casp6 inh 0, ERAP1 HTS inh -1, FGF22 binding 43* and SIRT5 inh 0.
`O=C(O)CCNc1ccc(NCCC(=O)O)c2c1C(=O)c1ccccc1C2=O` gave Casp6 inh 70*, ERAP1 HTS inh 4, FGF22 binding -1 and SIRT5 inh 17*.
C[C@H]1CN([C@@H](C)CO)C(=O)Cc2cc(NC(=O)Nc3ccccc3)ccc2O[C@H]1CN(C)C(=O)NC1CCCCC1 was read as Casp6 inh 2, ERAP1 HTS inh -2, FGF22 binding 0 and SIRT5 inh -2.
For CCC1CCCCN1C(=O)CCc1nnc(C2CCCCC2)o1 (stereo not given) the results were Casp6 inh 1, ERAP1 HTS inh 4, FGF22 binding 43* and SIRT5 inh -1.
For C[C@@H]1CN([C@@H](C)CO)S(=O)(=O)c2ccc(C#CC3CC3)cc2O[C@@H]1CN(C)C(=O)c1cccc(F)c1 the results were Casp6 inh -4, ERAP1 HTS inh 1, FGF22 binding 0 and SIRT5 inh 23*.
`Cc1ccc(C(=O)OCc2c(C)noc2C)cc1NC(=O)c1ccco1` gave ERAP1 HTS inh -2, FGF22 binding 44* and SIRT5 inh -5.
`c1ccc(CC[C@@H]2CC[C@@H](CCc3ccccc3)N2)cc1` gave Casp6 inh -1, ERAP1 HTS inh 3 and FGF22 binding 0.
O=C(CNS(=O)(=O)c1ccccc1F)OCC(=O)c1c[nH]c2ccccc12 was read as Casp6 inh 1, ERAP1 HTS inh 1, FGF22 binding 0 and SIRT5 inh -12.
`Cc1cc(S(=O)(=O)N2CCN=C2c2ccccc2)c(C)cc1Cl` gave Casp6 inh 1, ERAP1 HTS inh -1, FGF22 binding 0 and SIRT5 inh 21*.
CC(C)CC#Cc1cnc2c(c1)C(=O)N([C@@H](C)CO)C[C@H](C)[C@@H](CN(C)C(=O)Nc1ccccc1F)O2 was read as Casp6 inh -3, ERAP1 HTS inh 0, FGF22 binding 0 and SIRT5 inh 7.
`Cc1ccc(S(=O)(=O)N(C)C[C@H]2Oc3ccc(NS(=O)(=O)c4ccc(F)cc4)cc3C(=O)N([C@H](C)CO)C[C@@H]2C)cc1` gave FGF22 binding 0.
CN1CCN(C(=O)CSc2cc(=O)n(C)c3ccccc23)CC1 was read as Casp6 inh 7, ERAP1 HTS inh -3, FGF22 binding 43* and SIRT5 inh -1.
`Cc1cccc(Nc2ncnc3onc(-c4ccc(F)cc4)c23)c1C` gave Casp6 inh 0, ERAP1 HTS inh -1, FGF22 binding 0 and SIRT5 inh 16*.
CCN(CC(=O)Nc1ccc(OC)cc1)C(=O)c1ccc2c(c1)NC(=O)C(C)S2 (stereo not given) was read as Casp6 inh -4, ERAP1 HTS inh 2, FGF22 binding 0 and SIRT5 inh -1.
O=C(C[C@@H]1CC[C@@H]2[C@H](COC[C@@H](O)CN2Cc2cccc(Cl)c2)O1)N1CCCCC1 was read as Casp6 inh 0, ERAP1 HTS inh -2, FGF22 binding 0 and SIRT5 inh -2.
Screening COCCCNC(=O)CCn1c(=O)c2ccccc2n(Cc2cccc([N+](=O)[O-])c2)c1=O returned Casp6 inh 1, FGF22 binding 0 and SIRT5 inh 29*.
For O=C(N/N=C/c1ccccn1)c1cc(-c2ccc(Cl)s2)[nH]n1 the results were Casp6 inh 0, ERAP1 HTS inh 1, FGF22 binding 0 and SIRT5 inh -2.
O=C(Nc1ccc2c(c1)OCO2)N[C@@H]1CC[C@H](CCNC(=O)C2CCC2)O[C@@H]1CO was read as Casp6 inh 4, ERAP1 HTS inh -2, FGF22 binding -1 and SIRT5 inh -3.
For O=C(N/C=C/n1cnc2cc(C(F)(F)F)ccc21)c1ccccc1F the results were Casp6 inh 0, ERAP1 HTS inh -1, FGF22 binding 44* and SIRT5 inh -3.
CCN(C[C@H]1N[C@@](C)(C(=O)OC)[C@H]2C(=O)N(C)C(=O)[C@@H]12)C(=O)c1ccccc1 was read as Casp6 inh 3, ERAP1 HTS inh 2, FGF22 binding 0 and SIRT5 inh 3.
Screening O=C(C[C@@H]1CC[C@@H]2[C@H](COC[C@@H](O)CN2Cc2cccc(F)c2)O1)NCCc1ccncc1 returned Casp6 inh 2, ERAP1 HTS inh 2, FGF22 binding 0 and SIRT5 inh -2.
For O=C(/C=C/c1ccco1)Nc1cccc(C(=O)Nc2ccccc2C(=O)O)c1 the results were Casp6 inh 60*, ERAP1 HTS inh -4, FGF22 binding 0 and SIRT5 inh 21*.
NS(=O)(=O)c1ccc(NC(=S)NCCc2ccccc2)cc1 was read as Casp6 inh 4, ERAP1 HTS inh -3, FGF22 binding 2.2* and SIRT5 inh 7.
CSC1=NCCN1S(=O)(=O)c1ccc2ccccc2c1 was read as Casp6 inh -6, ERAP1 HTS inh 0, FGF22 binding 0 and SIRT5 inh 0.
CC(C)(CO)CNC(=O)CCc1nnc(Cc2ccc(-c3ccccc3)cc2)o1 was read as Casp6 inh -1, ERAP1 HTS inh 5, FGF22 binding 43 and SIRT5 inh 26*.
Screening Nc1nonc1-c1nc2ccccc2n1CC(=O)N/N=C/c1ccc(-c2ccccc2C(=O)O)o1 returned Casp6 inh 60*, ERAP1 HTS inh 1, FGF22 binding 0 and SIRT5 inh 7.
O=C(C[C@H]1CC[C@@H](NS(=O)(=O)c2ccccc2)[C@H](CO)O1)NCCN1CCCCC1 was read as Casp6 inh -13, ERAP1 HTS inh -3, FGF22 binding 0 and SIRT5 inh -4.
For COc1ccc(NC(=O)COC(=O)CC2Sc3ccccc3NC2=O)cc1 (stereo not given) the results were Casp6 inh 7, ERAP1 HTS inh 0, FGF22 binding 0 and SIRT5 inh -3.

Compound activity from PubChem.
